AMA1-RON2 inh: AMA1-RON2 (P. falciparum) interaction inhibition | Potency, µM (top dose mostly 58.2 µM), without a hit: at the highest dose activity change, negative = inhibition, hits mostly inhibitors | AID 720542 | AlphaScreen AMA1-biotinylated RON2 peptide binding | hit rate 0.2% among 360,000;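 further: potency means the concentration at half of the fitted maximal effect; 0% = vehicle wells and -100% = peptide control; nearly all actives have a fitted effect of over 45% in size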
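AMA1 (3D7) with his tag at 25 nM final met compounds first, then biotinylated RON2 peptide at 25 nM; detection used donor plus acceptor beads, 10 µg/mL apiece, read by AlphaScreen after 30 min at room temperature.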
SARS PLP yeast: SARS-CoV PLP inhibition in yeast. S. cerevisiae expressing SARS-CoV PLpro, growth rescue. Potency, µM (top dose mostly 32.9 µM), for inactives: at the highest dose activity, positive = growth rescue, actives largely listed as activators. hit rate 0.19% among 330,000; calls by dose curve; further: potency means the concentration at half of the fitted maximal effect; 0% is about no effect; nearly all actives have a fitted effect of over 55% in size
AmpC inh no detg: inhibitors of E. coli AmpC beta-lactamase without detergent; P00811; AmpC nitrocefin hydrolysis, absorbance 480 nm, 0.0001% Triton; Potency, µM (highest dose often 57.1 µM), without a hit: top-dose activity change, negative = inhibition, usual class: inhibitors; hit rate 0.52% among 330,000; AID 485341;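 further: potency means the concentration at half of the fitted maximal effect; plate controls were no compound for no effect and no enzyme for full effect; nearly all actives have a fitted effect of over 20% in size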
Target sequence (P00811 whole entry, looked up): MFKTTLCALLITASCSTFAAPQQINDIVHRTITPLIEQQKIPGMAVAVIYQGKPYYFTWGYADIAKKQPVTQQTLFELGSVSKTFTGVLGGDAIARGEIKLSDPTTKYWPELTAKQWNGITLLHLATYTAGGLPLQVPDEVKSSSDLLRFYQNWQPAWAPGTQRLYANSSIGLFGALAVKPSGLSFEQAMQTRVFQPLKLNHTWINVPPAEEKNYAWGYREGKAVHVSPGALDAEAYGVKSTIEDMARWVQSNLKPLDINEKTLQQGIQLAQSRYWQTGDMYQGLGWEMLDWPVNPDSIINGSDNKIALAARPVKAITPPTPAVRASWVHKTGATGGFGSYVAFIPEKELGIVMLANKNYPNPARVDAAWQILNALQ
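20 mM phosphate pH 7.0 + 0.01% (detergent screen) or 0.0001% Triton X-100; 5.3 nM AmpC reagent; cpd preinc 15 min RT; nitrocefin (800 uM stock) to start; A480 q20 s × 4 min; Activity was normalised to no-enzyme and no-compound control wells.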
NS1 function inh: influenza NS1 inhibition; Potency, µM (doses to about 46.1 µM), without a hit: at the highest dose activity, positive = more growth; hit rate 0.4% among 270,000; AID 2326; calls by dose curve; further: potency means the concentration at half of the fitted maximal effect; actives are rising curves; nearly all actives have a fitted effect of over 50% in size
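S. cerevisiae expressing influenza A NS1, grown in glucose, washed, then diluted 1:100 into pH 6.0 -URA galactose medium with 23 nl compound. Growth recovery read as OD600; NS1-free strain serves as control.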
AmpC detergent: AmpC beta-lactamase inhibition with detergent present | AID 485294 | hit rate 0.041% among 370,000 | Potency, µM (doses to about 114 µM), inactives show top-dose activity change, negative = inhibition, usual class: inhibitors | P00811 | AmpC hydrolysis of nitrocefin, absorbance 480 nm, 0.01% Triton;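 further: potency means the concentration at half of the fitted maximal effect; 0% = no-compound wells and -100% = no-enzyme wells; nearly all actives have a fitted effect of over 25% in size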
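20 mM phosphate pH 7.0 + 0.01% (detergent screen) or 0.0001% Triton X-100; 5.3 nM AmpC reagent; cpd preinc 15 min RT; nitrocefin (800 uM stock) to start; A480 q20 s × 4 min; Activity was normalised to no-enzyme and no-compound control wells.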
NS1 inh valid: validation of influenza NS1 protein function inhibitors. 1,400 tested, under 10 active. shares compounds with NS1 function inh. AID 492980. activity change, negative = inhibition, % at 32.9 µM. influenza NS1 function cell assay, 15-point titration; calls by dose curve; further: 0% is about no effect
PR8 titer: influenza virus titer reduction, NS1 project | shares compounds with NS1 function inh | MDCK infected influenza A/PR/8/34, virus titer TCID50; stronger effect = lower value | AID 504647 | hit rate 30% among 95 | virus titer (log TCID50), log10 TCID50 at 5 µM; call rule not given here
Starred values were filed as active, the others as inactive; [ ] = remark or other dose. Hits are enriched below; roughly 0.99% of the tested compounds scored in any of these assays. Unless noted, the call rests on the fitted dose curve; in most records, active means well fitted curve in the direction sought with a large enough effect; inconclusive means small, poorly fitted or top-dose-only effect, or another doubt; inactive means no such curve, though single readings can be large; an effect the other way counts as inactive or inconclusive.

What do the screens show for `O=C(Cc1ccccn1)c1ccc(Cl)cc1`?
AMA1-RON2 inh: 80%; SARS PLP yeast: 0%; AmpC inh no detg: -5%; AmpC detergent: 2%

What do the screens show for `Cc1ccc(C2=CC(=O)C[C@H](c3ccc(Cl)cc3)C2)cc1`?
AMA1-RON2 inh: 4%; SARS PLP yeast: -2%; AmpC inh no detg: -10%; AmpC detergent: -3%

Results for CCN(Cc1ccccc1)C(=O)c1cc2ccc3cccnc3c2[nH]1 ?
AmpC detergent: 2%

Results for CCN=c1scc(C)n1/N=C/c1cc(Br)c(O)c(Br)c1 ?
AMA1-RON2 inh: 21%; SARS PLP yeast: -3%; AmpC inh no detg: -27%[11.4 µM]; AmpC detergent: -14%

What do the screens show for `COc1cc(/C=N/NC(=O)c2ccc(CSc3nc4ccccc4[nH]3)cc2)cc(OC)c1OC`?
AMA1-RON2 inh: -4%; SARS PLP yeast: 13%; AmpC inh no detg: 48%; NS1 function inh: 13µM*; AmpC detergent: -3%; NS1 inh valid: inconclusive; PR8 titer: 8

Results for Cc1ccc(C(=O)NC(=S)Nc2cccc(NC(=O)c3ccccc3Cl)c2)cc1[N+](=O)[O-] ?
AMA1-RON2 inh: 30%; SARS PLP yeast: 10%; AmpC inh no detg: inconclusive; NS1 function inh: 11µM*; AmpC detergent: inconclusive; NS1 inh valid: inconclusive

Results for O=C1Nc2cc(S(=O)(=O)N3CCCC3)ccc2N2CCCC12 (stereo not given) ?
AMA1-RON2 inh: -2%; SARS PLP yeast: 0%; AmpC inh no detg: 13%; NS1 function inh: 13µM*; AmpC detergent: 4%; NS1 inh valid: 33

What do the screens show for `CC1=C(c2ccc(C(C)C)cc2)S(=O)(=O)NC1=NCc1ccc(OC(C)C)cc1`?
AmpC detergent: 26%

How did O=C(Cc1c[nH]c2ccccc12)Nc1nc2ccccc2[nH]1 do in these assays?
AMA1-RON2 inh: 21%; SARS PLP yeast: 0%; AmpC inh no detg: -29%; NS1 function inh: 11µM*; AmpC detergent: -7%; NS1 inh valid: -1

Results for COc1ccc(NC(=S)NNC(=O)COc2ccc(Cl)cc2Cl)cc1 ?
AMA1-RON2 inh: 21%; SARS PLP yeast: -16%; AmpC inh no detg: -18%; NS1 function inh: 17%; AmpC detergent: 9%

How did Cc1ccc(Cc2c(C)nc3nc(SCC(=O)NC4CCC(C)CC4)nn3c2C)cc1 (stereo not given) do in these assays?
AmpC detergent: 15%

Results for O=C(NNc1nc2cc3c(cc2s1)OCO3)c1ccc(F)cc1 ?
AMA1-RON2 inh: 95%; SARS PLP yeast: -11%; AmpC inh no detg: -35%; NS1 function inh: inconclusive; AmpC detergent: inconclusive; NS1 inh valid: -10

How did COc1cc(C)c(C(N)=O)c(OC)n1 do in these assays?
AMA1-RON2 inh: -5%; SARS PLP yeast: -3%; AmpC inh no detg: -2%; NS1 function inh: inconclusive; AmpC detergent: 2%; NS1 inh valid: 1

How did CN(C(=O)c1ccccc1C(=O)O)C1CC(C)(C)NC(C)(C)C1 do in these assays?
NS1 function inh: 8%

How did COC(=O)C1=C(C)OC(N)=C(C#N)C1c1ccccc1 (stereo not given) do in these assays?
AMA1-RON2 inh: 1%; SARS PLP yeast: 3%; AmpC inh no detg: -18%; NS1 function inh: -5%; AmpC detergent: -4%
